The results in this text go back to PubChem BioAssay (NCI).

This is part of a sample that, as a whole, favours compounds with a hit. Of some 83,000 tested, about 20% had one in any assay.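 Values shown are percent growth following 48 h exposure of cells in 96-well plates to a single concentration of compound; below 10 was considered active.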 Activity calls are given as the source filed them.

The test concerns HL-60(TB) leukemia. Description: NCI-60 one-dose screen, 48 h (100 = growth as untreated, 0 = no growth, -100 = all killed). The following applies: 10 µM unless noted.
As for `Cc1cc(N2CCOCC2)nc(N(CCCNc2ccnc3cc(Cl)ccc23)Cc2ccco2)n1`, the growth is -26.3% (active).

Take `CN1C(N2CCN(S(=O)(=O)c3ccccc3)CC2)=NS(=O)(=O)c2ccccc21`: the growth is 116% (inactive).

In the case of `C/C(=C(/c1ccccc1)c1ccc(OCC(O)CNCCN2CCOCC2)cc1)c1ccccc1` (stereo not given), the growth is 29% (inactive).

In the case of `CCc1ccc(-c2nnc(COc3ccc(-c4nc5ccc(C)cc5[nH]4)cc3OC)o2)cc1`, the growth was 6.14% (active).

With `CN1CCN(c2ccc(C(=O)Nc3n[nH]c4ccc(Cc5cc(F)cc(F)c5)cc34)c(NC3CCOCC3)c2)CC1`, the growth was -57.1% (active).

On to `COc1ccccc1Cn1cc2c(c1)-c1oncc1CC2`, for which the growth is 1.41% (active).

Consider `O=C1Nc2ccc(C(=O)O)cc2/C1=N/c1nnc(Sc2ccccc2)s1`, for which the growth was 96.4% (inactive).

For the compound `Nc1nc(-c2cc3c(cc2Cl)NC(=O)/C3=C/c2ccccc2)cs1`, the growth is 47% (inactive).

For `Cc1ccc(-n2nc3c(c(C#N)c2=O)CC(c2ccccc2Cl)C([N+](=O)[O-])=C3O)cc1` (stereo not given), the growth is 96% (inactive).

Consider `C#C[C@]1(O)CC[C@H]2[C@@H]3CC=C4c5sc(-c6ccccc6)nc5CC[C@]4(C)[C@H]3CC[C@@]21C`, for which the growth is 74.2% (inactive).

Turning to `COc1ccc(-c2nn(-c3cccc(NC(=O)c4cc(C(F)(F)F)cc(C(F)(F)F)c4)c3)cc2-c2ccncc2)cc1Cl`, the growth is 88.9% (inactive).

Regarding `CCCCCCCCCCCCCCCC[N+]1(C)CCN(SN2CC[N+](C)(CCCCCCCCCCCCCCCC)CC2)CC1`, the growth was 0.773% (active).

Turning to `CCC(C)Nc1ccc(NC(C)CC)cc1` (stereo not given), the growth was 57.5% (inactive).

Take `CN(C)CCCC(C#N)c1ccccc1` (stereo not given): the growth was 118% (inactive).

`CC/C=C\C[C@@H]1C/C=C2/C(=O)C=C[C@H]2C/C=C\CCCC(=O)O1`: the growth is -26% (active).

As for `COc1ccc(/C=C/c2c(C(=O)/C=C/c3ccc(C(F)(F)F)cc3)c(C)nc3ccccc23)cc1`, the growth is -21.7% (active).

For `Cc1ccc(S(=O)(=O)NCCN2c3nc4ccccc4cc3Sc3cc4ccccc4nc32)cc1`, the growth was 94.4% (inactive).

As for `N=C(N)Sc1cccc[n+]1[O-]`, the growth is 27.8% (inactive).

Regarding `CCC1S/C(=N\N=C(/C)c2cccs2)N(c2ccccc2)C1=O` (stereo not given), the growth is 59.2% (inactive).

In the case of `CCOc1ccc(C2N(c3cc(OC)c(OC)c(OC)c3)C(=O)C2(F)F)cc1` (stereo not given), the growth is -16% (active).

For the compound `Cc1cc(C(C)(CC(C)C)c2ccc(O)c(C)c2)ccc1O`, the growth was 106% (inactive).

Regarding `COc1cc(OC)c(C(=O)/C=C/c2cccc(C#N)c2)c(OC)c1`, the growth is -8.6% (active).

As for `O=C(Nc1ccc(Cl)cc1F)c1cc(I)ccc1O`, the growth is 19.9% (inactive).

`Cc1nc2sccn2c1-c1csc(Nc2cccc(Cl)c2C)n1`: the growth is 36.4% (inactive).

With `COc1ccc(Nc2nc(-c3cc(O)c(C)c(C)c3O)cs2)cc1`, the growth was 7.17% (active).

With `O=C1NC(=O)C(c2ccccc2)(c2ccccc2)N1Cc1cn(-c2c3ccccc3nc3ccccc23)nn1`, the growth was 73.3% (inactive).

`Cc1[nH]c(C(=O)Nc2nc3ccc(NC(=O)CCN)cc3s2)c(Cl)c1Cl`: the growth was 83.8% (inactive).

Regarding `C/C(=N\NC(=O)c1ccccc1N)c1ccccc1O`, the growth was 40.8% (inactive).

In the case of `COc1ccc(C2=Nc3c(N)nc(N)nc3NC(c3cccc(Nc4ccnc5cc(C(F)(F)F)ccc45)c3)C2)cc1` (stereo not given), the growth is 81.6% (inactive).

Regarding `CC1=C(NCCN2CCCC2)C(=O)c2c(OCc3ccc(F)c(Cl)c3)cccc2C1=O`, the growth is 98.1% (inactive).

With `O=C(NCCNC(=O)c1ccc(F)cc1)Nc1ccc(-n2cc(-c3ccncc3)c(-c3ccc(Cl)c(O)c3)n2)cc1`, the growth was -14.1% (active).

As for `CCOC(=O)c1c(C)oc2ncnc(N3CCN(C(=O)COc4ccc(SC)cc4)CC3)c12`, the growth was 97.2% (inactive).

On to `CC(C)(C)NC(=O)C(OC(=O)c1cccc(Cl)c1)c1ccc(Cl)cc1` (stereo not given), for which the growth is 103% (inactive).

With `C[C@H]1[C@H]2C3=CC[C@@H]4[C@@]5(C)C/C(=C/c6ccncc6)C(=O)C(C)(C)[C@@H]5CC[C@@]4(C)[C@]3(C)CC[C@@]2(C(=O)N2CCN(C)CC2)CC[C@@H]1C`, the growth is 57.3% (inactive).

Regarding `COc1ccc(-c2nnc(SCC(=O)NC3=NN=C(c4ccccc4)CS3)o2)cc1`, the growth is 90.9% (inactive).

For the compound `COC(=O)Nc1ccc2ccc3c(NC(=O)OC)ccc4ccc1c2c43` (tested in a mixture with another compound), the growth was 33.8% (inactive).

With `Nc1nc2ccccc2c2c(=O)c3cc(Cl)ccc3sc12`, the growth is 103% (inactive).

Regarding `COc1ccc(CCNC=O)cc1OC`, the growth was 96.9% (inactive).

Turning to `CCN(C(=O)c1ccc2c3c(cccc13)C=C2)c1ccccc1`, the growth is 86.4% (inactive).

For `COc1ccc2c(c1)cn1c3ccc(O)cc3nc(N)c21`, the growth was -15.8% (active).
